Experimental data as given in PubChem BioAssay.
The list shows a part of the results. Values without a mark were called inactive. Activity calls are given as the source filed them. Unless noted, no stated cut-off is given here; in the data, active means activation above about 20%; inactive means the rest.

What was measured:
[1] = biological target: Sphingosine 1-phosphate receptor 4 (Homo sapiens) (UniProt O95977); experiment: S1P4 receptor antagonists, human, confirmation, cell-based (AID 1524; in the data active means inhibition above about 30%); details: S1P4-expressing cell line, antagonist mode, reporter read-out; at 4.98 µM; stronger effect = higher value
Sphingosine 1-phosphate receptor 4 (Homo sapiens), sequence (O95977 whole entry, looked up): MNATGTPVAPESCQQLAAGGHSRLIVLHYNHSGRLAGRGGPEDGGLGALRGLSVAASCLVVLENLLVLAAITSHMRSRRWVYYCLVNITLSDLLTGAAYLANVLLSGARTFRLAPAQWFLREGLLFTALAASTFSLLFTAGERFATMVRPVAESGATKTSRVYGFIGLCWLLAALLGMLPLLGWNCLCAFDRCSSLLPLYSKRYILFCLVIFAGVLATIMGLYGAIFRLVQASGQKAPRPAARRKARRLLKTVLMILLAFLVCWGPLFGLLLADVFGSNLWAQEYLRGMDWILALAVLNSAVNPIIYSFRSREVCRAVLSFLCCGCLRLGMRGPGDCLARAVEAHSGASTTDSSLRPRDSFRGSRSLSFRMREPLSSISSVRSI

[2] = biological target: Sphingosine 1-phosphate receptor 1 (Homo sapiens) (UniProt P21453); experiment: S1P1 receptor antagonists, human, counter-screen for S1P4 antagonist project, cell-based (AID 1564; in the data active means inhibition above about 40%;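 further: receptor stimulated with S1P near its EC80; 0% = agonist stimulated wells and 100% = vehicle only wells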); details: cell-based S1P1 antagonist counterscreen, at 4.98 µM, stronger effect = higher value
Sphingosine 1-phosphate receptor 1 (Homo sapiens), sequence (P21453 whole entry, looked up): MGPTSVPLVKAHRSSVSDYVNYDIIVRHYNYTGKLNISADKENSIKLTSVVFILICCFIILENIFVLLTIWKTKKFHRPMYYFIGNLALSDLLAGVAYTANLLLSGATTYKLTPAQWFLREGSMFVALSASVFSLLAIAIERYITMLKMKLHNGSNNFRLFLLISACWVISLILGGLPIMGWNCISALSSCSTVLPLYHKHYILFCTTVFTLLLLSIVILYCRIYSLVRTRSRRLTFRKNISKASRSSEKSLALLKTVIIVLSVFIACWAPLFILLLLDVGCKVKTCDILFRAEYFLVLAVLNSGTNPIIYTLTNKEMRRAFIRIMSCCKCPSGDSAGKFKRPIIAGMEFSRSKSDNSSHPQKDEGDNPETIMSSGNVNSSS

[3] = biological target: Peroxisome proliferator-activated receptor gamma (Homo sapiens) (UniProt P37231); experiment: agonists of PPARgamma SRC-2 coactivator recruitment, confirmation, biochemical, HTS (AID 1297; in the data active means activation above about 22%;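 further: 0% = vehicle alone and 100% = reference agonist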); details: biochemical SRC-2 recruitment by PPARgamma; at 8 µM; stronger effect = higher value
Peroxisome proliferator-activated receptor gamma (Homo sapiens), sequence (P37231 whole entry, looked up): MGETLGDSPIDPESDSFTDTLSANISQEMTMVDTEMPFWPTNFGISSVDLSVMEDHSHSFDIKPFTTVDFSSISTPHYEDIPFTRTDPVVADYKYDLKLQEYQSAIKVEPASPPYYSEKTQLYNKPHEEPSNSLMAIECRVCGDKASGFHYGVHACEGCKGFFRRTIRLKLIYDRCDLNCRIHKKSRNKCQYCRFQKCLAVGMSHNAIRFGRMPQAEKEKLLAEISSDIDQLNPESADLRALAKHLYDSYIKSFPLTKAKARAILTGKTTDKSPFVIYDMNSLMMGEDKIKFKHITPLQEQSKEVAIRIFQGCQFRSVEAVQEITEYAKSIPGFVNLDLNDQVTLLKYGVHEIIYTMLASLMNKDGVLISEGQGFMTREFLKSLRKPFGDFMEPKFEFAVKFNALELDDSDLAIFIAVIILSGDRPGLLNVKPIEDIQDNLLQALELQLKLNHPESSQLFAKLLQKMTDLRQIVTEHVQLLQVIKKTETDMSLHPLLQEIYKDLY

[4] = biological target: Peroxisome proliferator-activated receptor gamma (Homo sapiens) (UniProt P37231); experiment: PPARgamma agonists recruiting SRC-1 coactivator, confirmation, biochemical (AID 1300); details: PPARgamma–SRC-1 coactivator recruitment biochemical assay; at 8 µM; stronger effect = higher value;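 further: 0% = vehicle wells and 100% = reference agonist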
[5] = biological target: Peroxisome proliferator-activated receptor gamma (Homo sapiens) + Nuclear receptor coactivator 3 (Homo sapiens) (UniProt P37231+Q9Y6Q9); experiment: PPARgamma-driven SRC-3 coactivator recruitment agonists, confirmation, biochemical (AID 1301; in the data active means activation above about 24%;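 further: 0% = vehicle wells and 100% = reference agonist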); details: biochemical PPARgamma-SRC-3 coactivator recruitment, agonist mode; at 8 µM; stronger effect = higher value
Peroxisome proliferator-activated receptor gamma (Homo sapiens) + Nuclear receptor coactivator 3 (Homo sapiens), sequence (P37231 whole entry, looked up): as above
Peroxisome proliferator-activated receptor gamma (Homo sapiens) + Nuclear receptor coactivator 3 (Homo sapiens), sequence (Q9Y6Q9 whole entry, looked up): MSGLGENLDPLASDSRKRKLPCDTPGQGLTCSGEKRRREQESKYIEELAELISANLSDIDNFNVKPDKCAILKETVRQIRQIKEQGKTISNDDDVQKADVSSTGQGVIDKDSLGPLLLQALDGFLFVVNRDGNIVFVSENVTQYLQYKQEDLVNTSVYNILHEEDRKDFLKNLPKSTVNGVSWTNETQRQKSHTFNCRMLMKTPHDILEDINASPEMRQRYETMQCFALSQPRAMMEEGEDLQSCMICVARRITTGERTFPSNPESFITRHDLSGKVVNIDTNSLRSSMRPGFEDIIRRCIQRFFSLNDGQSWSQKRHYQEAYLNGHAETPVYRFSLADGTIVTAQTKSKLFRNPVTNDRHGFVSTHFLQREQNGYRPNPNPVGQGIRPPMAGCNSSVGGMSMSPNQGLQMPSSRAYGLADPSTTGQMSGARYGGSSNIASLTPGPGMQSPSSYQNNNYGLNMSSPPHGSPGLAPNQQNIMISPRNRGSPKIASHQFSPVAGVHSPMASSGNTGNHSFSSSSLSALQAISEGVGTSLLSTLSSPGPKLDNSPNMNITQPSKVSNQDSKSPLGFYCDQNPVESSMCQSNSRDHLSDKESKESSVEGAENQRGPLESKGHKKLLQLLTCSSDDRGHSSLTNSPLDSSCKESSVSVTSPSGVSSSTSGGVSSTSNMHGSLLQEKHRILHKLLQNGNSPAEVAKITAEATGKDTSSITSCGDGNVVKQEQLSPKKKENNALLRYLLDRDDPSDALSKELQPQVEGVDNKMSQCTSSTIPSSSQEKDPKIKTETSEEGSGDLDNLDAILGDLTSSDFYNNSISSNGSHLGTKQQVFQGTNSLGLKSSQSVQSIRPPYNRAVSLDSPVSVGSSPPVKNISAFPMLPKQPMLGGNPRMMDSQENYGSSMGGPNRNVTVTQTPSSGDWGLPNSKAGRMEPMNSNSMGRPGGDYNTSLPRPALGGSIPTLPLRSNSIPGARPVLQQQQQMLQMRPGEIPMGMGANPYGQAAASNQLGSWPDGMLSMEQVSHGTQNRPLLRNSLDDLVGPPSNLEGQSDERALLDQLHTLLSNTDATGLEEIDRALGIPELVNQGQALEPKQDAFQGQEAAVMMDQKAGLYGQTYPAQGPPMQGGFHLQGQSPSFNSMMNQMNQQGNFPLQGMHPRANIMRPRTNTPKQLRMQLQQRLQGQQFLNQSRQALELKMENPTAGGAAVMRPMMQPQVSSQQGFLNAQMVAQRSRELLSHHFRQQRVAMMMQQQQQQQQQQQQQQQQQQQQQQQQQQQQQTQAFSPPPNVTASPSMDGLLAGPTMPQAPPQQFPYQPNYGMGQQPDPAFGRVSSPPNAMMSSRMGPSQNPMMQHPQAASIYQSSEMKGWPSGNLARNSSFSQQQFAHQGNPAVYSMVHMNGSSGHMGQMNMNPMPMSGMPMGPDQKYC

[6] = biological target: Photoreceptor-specific nuclear receptor (Homo sapiens) (UniProt Q9Y5X4); experiment: NR2E3 agonists, confirmation, biochemical, TR-FRET (AID 2379); details: cell-free NR2E3 corepressor release, 5 h, at 3.98 µM, stronger effect = higher value
Photoreceptor-specific nuclear receptor (Homo sapiens), sequence (Q9Y5X4 whole entry, looked up): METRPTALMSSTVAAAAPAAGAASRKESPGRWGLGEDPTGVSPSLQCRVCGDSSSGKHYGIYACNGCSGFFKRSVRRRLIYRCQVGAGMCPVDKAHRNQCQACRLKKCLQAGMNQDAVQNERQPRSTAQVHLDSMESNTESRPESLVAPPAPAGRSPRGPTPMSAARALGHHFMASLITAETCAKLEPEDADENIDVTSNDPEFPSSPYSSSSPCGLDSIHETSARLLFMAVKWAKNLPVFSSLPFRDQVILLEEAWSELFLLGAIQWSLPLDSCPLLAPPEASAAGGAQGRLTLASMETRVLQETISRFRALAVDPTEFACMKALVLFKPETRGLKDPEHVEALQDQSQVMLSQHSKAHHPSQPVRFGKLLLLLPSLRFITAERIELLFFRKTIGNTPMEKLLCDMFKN

[7] = biological target: Peroxisome proliferator-activated receptor gamma (Homo sapiens) + Nuclear receptor corepressor 2 (Homo sapiens) (UniProt P37231+Q9Y618); experiment: agonists of PPARg-NCOR2 corepressor interaction, counter-screen for NR2E3 agonist project, biochemical, TR-FRET (AID 504787; in the data active means inhibition above about 20%;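 further: 0% = DMSO vehicle and 100% = wells without protein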); details: TR-FRET PPARg-NCOR2 coregulator interaction, at 3.98 µM, stronger effect = higher value
[8] = biological target: Protein-arginine deiminase type-4 (Homo sapiens) (UniProt Q9UM07); experiment: human PAD4 inhibitors, confirmation, biochemical, fluorescence polarization (AID 488796;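 active means mean inhibition across replicates above the hit cutoff set by the earlier primary screen, cut at about 15% in these data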;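 further: inhibitors block active-site labeling by the probe so polarization falls; 0% = PAD4 with probe and DMSO and 100% = probe without PAD4 enzyme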); details: recombinant PAD4, RCA probe fluorescence polarization; at 6.36 µM; stronger effect = higher value
Protein-arginine deiminase type-4 (Homo sapiens), sequence (Q9UM07 whole entry, looked up): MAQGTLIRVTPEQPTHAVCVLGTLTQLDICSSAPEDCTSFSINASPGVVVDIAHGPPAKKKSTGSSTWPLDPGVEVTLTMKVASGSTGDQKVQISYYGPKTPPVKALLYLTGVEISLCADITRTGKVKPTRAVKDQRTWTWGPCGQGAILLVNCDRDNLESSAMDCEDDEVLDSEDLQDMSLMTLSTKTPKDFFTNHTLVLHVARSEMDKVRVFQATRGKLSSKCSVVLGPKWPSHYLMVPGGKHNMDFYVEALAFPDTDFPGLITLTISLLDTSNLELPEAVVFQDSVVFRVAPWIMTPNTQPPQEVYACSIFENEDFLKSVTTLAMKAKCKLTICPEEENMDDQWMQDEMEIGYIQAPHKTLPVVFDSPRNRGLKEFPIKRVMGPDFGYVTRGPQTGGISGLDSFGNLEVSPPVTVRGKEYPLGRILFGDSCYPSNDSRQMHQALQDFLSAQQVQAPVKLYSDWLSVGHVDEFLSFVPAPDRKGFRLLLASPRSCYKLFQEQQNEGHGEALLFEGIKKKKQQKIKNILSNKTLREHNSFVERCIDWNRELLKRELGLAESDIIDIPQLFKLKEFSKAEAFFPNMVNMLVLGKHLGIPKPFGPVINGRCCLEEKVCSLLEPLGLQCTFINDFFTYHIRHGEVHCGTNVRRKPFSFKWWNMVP

[9] = biological target: Serine protease HTRA1 (Homo sapiens) (UniProt Q92743); experiment: HTRA1 protease inhibitors, retest, confirmation, biochemical, fluorescence polarization (AID 540248;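 active means mean inhibition over three repeats above a set limit taken from the earlier primary screen, cut at about 37% in these data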;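 further: 0% = HTRA1 with DMSO and 100% = wells lacking HTRA1; inhibitors block probe binding so polarization drops and inhibition rises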); details: recombinant HTRA1, FP-rhodamine activity-based probe, at 5.96 µM, stronger effect = higher value
[10] = biological target: (Lyso)-N-acylphosphatidylethanolamine lipase (Mus musculus) (UniProt Q8VD66); experiment: ABHD4 inhibitors, retest, confirmation, biochemical, fluorescence polarization, mouse (AID 720658;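 active means mean inhibition across replicates above the hit cutoff set in the primary screen, cut at about 30% in these data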;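 further: 0% = wild-type ABHD4 with DMSO and 100% = catalytically dead S159A mutant with DMSO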); details: purified mABHD4, FP-Rh probe fluorescence polarization; at 8.92 µM; stronger effect = higher value
(Lyso)-N-acylphosphatidylethanolamine lipase (Mus musculus), sequence (Q8VD66 whole entry, looked up): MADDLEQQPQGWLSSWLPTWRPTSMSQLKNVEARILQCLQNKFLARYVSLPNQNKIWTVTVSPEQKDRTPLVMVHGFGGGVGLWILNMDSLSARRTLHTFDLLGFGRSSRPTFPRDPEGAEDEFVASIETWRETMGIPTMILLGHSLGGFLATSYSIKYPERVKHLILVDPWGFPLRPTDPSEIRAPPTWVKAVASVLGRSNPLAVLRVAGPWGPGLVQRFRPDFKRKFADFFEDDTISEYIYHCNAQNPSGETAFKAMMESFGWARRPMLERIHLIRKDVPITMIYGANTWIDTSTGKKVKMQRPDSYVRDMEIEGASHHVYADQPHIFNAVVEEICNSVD

**Q.** `Cc1cc(C)nc(S/C=C/C(=O)c2ccccc2)n1` was tested. Which inhibition [1] did it give?
**A.** 97.1% (active)

**Q.** And the inhibition [2]?
**A.** 19.6%

**Q.** With `COc1ccc2c(Cl)c(-c3nnco3)sc2c1` as the compound, how does the activation [3] read?
**A.** 20.4%

**Q.** What about the activation [4] of the same compound?
**A.** 13.6%

**Q.** And the activation [5]?
**A.** 13.6%

**Q.** `CCOC(=O)/C=C/C(=O)OCC(=O)NC(c1ccccc1)c1ccccc1` was tested. Which inhibition [1] did it give?
**A.** 63% (active)

**Q.** And the inhibition [2]?
**A.** 23.2%

**Q.** How did the activation [3] turn out when `Cc1ccccc1-c1n[nH]c(=S)n1/N=C/c1ccc(-c2ccccc2Br)o1` was run?
**A.** 33.5% (active)

**Q.** And the activation [4]?
**A.** 28.2% (active)

**Q.** And the activation [5]?
**A.** 22.5%

**Q.** For `CNC(=S)N1N=C(c2ccccc2)CC1c1ccc(Br)cc1` (stereo not drawn), which activation [3] is on record?
**A.** 24.2% (active)

**Q.** What about the activation [4] of the same compound?
**A.** 23.1% (active)

**Q.** What about the activation [5] of the same compound?
**A.** 17.2%

**Q.** How did the activation [3] turn out when `COC(=O)Cn1cc(C(=O)c2cccs2)c2ccccc21` was run?
**A.** -2.1%

**Q.** What about the activation [4] of the same compound?
**A.** 0.95%

**Q.** What about the activation [5] of the same compound?
**A.** 0.74%

**Q.** For `Cn1c(=O)cc(SCC(=O)N2CCN(C(=O)c3ccco3)CC2)c2ccccc21`, which activation [3] is on record?
**A.** 22.2% (active)

**Q.** And the activation [4]?
**A.** 12.7%

**Q.** And the activation [5]?
**A.** 17.9%

**Q.** What does the source list for `CC(C(=O)N1CCOCC1)N1c2cccc3cccc(c23)S1(=O)=O` (stereo not drawn)?
**A.** activation [3]: -0.94%; activation [4]: 1.12%; activation [5]: 1.88%

**Q.** How did the activation [3] turn out when `Cc1cc(C)c2cc(CN(Cc3cccs3)Cc3nnnn3CC3CCCO3)c(=O)[nH]c2c1` (stereo not drawn) was run?
**A.** 9.95%

**Q.** And the activation [4]?
**A.** 11.9%

**Q.** And the activation [5]?
**A.** 15%

**Q.** How did the activation [3] turn out when `CC(=O)c1sc2nc(SCC(=O)N3CCCCC3)[nH]c(=O)c2c1C` was run?
**A.** 27.4% (active)

**Q.** And the activation [4]?
**A.** 20.8% (active)

**Q.** What about the activation [5] of the same compound?
**A.** 18.3%

**Q.** And the activation (reported as inhibition) [6]?
**A.** 17.4%

**Q.** And the inhibition [7]?
**A.** 21.1% (active)

**Q.** Which results are given for `CC(C)c1ccc(N2CCN(C(=O)c3ccccc3NC(=O)/C=C(\C(=O)O)c3ccccc3)CC2)cc1`?
**A.** inhibition [1]: 102% (active); inhibition [2]: 62.4% (active)

**Q.** `OCC1(CCc2ccccc2)CCN(Cc2ccc3nsnc3c2)CC1` was tested. Which activation [3] did it give?
**A.** 32.8% (active)

**Q.** And the activation [4]?
**A.** 26.3% (active)

**Q.** What about the activation [5] of the same compound?
**A.** 22.9%

**Q.** Which results are given for `Cc1cc(C)c2c(c1)cc(C)c1nnc(SCC(=O)Nc3cc(C)on3)n12`?
**A.** activation [3]: 18.6%; activation [4]: 17.6%; activation [5]: 12.5%

**Q.** How did the activation [3] turn out when `CCN(CCCNC(=O)CSc1cc(=O)n(C)c2cc(Cl)ccc12)Cc1ccccc1` was run?
**A.** 29.4% (active)

**Q.** And the activation [4]?
**A.** 19.2%

**Q.** And the activation [5]?
**A.** 20.4%

**Q.** How did the activation [3] turn out when `COC(=O)c1[nH]c2ccc(Br)cc2c1NC(=O)Oc1ccccc1` was run?
**A.** 7.14%

**Q.** What about the activation [4] of the same compound?
**A.** 3.71%

**Q.** And the activation [5]?
**A.** 4.54%

**Q.** `O=C(O)Cc1sc(-c2ccccc2)nc1-c1cccs1` was tested. Which activation [3] did it give?
**A.** 42.6% (active)

**Q.** What about the activation [4] of the same compound?
**A.** 34.7% (active)

**Q.** What about the activation [5] of the same compound?
**A.** 32.9% (active)

**Q.** With `Nc1ccc(Nc2ccccc2)cc1` as the compound, how does the activation [3] read?
**A.** 10.1%

**Q.** What about the activation [4] of the same compound?
**A.** 5.63%

**Q.** What about the activation [5] of the same compound?
**A.** 6.91%

**Q.** And the inhibition [8]?
**A.** 6.93%

**Q.** And the inhibition [9]?
**A.** 54.5% (active)

**Q.** And the inhibition [10]?
**A.** 36.4% (active)
